Assay results published in PubChem BioAssay AID697 (Columbia University Molecular Screening Center, 2007).
Hit rate of the full screen: of about 96,000 compounds, about 100 (0.1%) were called active.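 Rule for the calls: active = activation at 2 µM above a set limit, the mean plus 5 SD (cut at about 37% in these data); inactive = the rest.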 The sample as a whole holds a higher share of actives than the screen did.

The compounds below were run against Tyrosine-protein phosphatase non-receptor type 22 (Homo sapiens) (UniProt Q9Y2R2) (assay: LYP phosphatase activators, primary screen, biochemical, DiFMUP fluorescence, 2 µM (AID 697)). Conditions: recombinant LYP, at 2 µM, hits give high values, 0 = plate median, 100 = signal doubled.
Sequence of Tyrosine-protein phosphatase non-receptor type 22 (Homo sapiens) (Q9Y2R2 whole entry, looked up): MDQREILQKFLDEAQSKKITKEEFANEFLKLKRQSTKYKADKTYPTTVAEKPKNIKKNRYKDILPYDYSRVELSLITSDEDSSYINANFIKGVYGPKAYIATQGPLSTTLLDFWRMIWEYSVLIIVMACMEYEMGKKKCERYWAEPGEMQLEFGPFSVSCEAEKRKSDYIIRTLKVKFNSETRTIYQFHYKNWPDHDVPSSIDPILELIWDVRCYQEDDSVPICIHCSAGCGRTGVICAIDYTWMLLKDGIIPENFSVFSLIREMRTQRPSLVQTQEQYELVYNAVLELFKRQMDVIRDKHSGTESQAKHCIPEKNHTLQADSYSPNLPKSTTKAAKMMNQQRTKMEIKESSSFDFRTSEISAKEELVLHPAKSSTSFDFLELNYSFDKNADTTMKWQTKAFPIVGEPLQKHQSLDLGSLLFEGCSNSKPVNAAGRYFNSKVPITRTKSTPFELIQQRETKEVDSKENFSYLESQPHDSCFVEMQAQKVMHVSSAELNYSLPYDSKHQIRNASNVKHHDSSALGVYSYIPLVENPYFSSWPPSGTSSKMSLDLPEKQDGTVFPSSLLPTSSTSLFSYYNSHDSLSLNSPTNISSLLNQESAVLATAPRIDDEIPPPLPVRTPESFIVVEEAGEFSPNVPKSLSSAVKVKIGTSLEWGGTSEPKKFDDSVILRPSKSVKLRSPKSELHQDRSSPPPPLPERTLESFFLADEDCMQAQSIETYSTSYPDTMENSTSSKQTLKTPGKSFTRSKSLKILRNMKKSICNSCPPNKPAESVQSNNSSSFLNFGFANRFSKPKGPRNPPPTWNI
With `COc1ccc(N2CCN(C(=O)CNC(=O)c3ccc(C(C)(C)C)cc3)CC2)cc1` the activation was -8.3% (inactive).
`Cn1ncc2c(Nc3cccc4ccccc34)ncnc21` was tested, and the activation was -5% (inactive).
In the case of `CC1(C)OC(=O)N2CCc3ccccc3C21C` (stereo not given), the activation is reported as -7.1% (inactive).
In the case of `CC(C)C(=O)NC(=S)Nc1ccccc1F`, the activation is reported as -2.4% (inactive).
With `O=C(Cn1c(-c2cscn2)nc2ccccc21)Nc1ccc(Cl)cc1` the activation was 3% (inactive).
`O=C(Nc1ccc2c(c1)CCC2)c1cccc(S(=O)(=O)N2CCN(c3ccc(F)cc3)CC2)c1` was tested, and the activation was -11.2% (inactive).
With `COc1ccc2c(c1)cc1n2CCN=C1NN` the activation was 0.1% (inactive).
In the case of `CC(C)CNC(=O)CC(c1ccccc1)c1c(O)ccc2ccccc12` (stereo not given), the activation is reported as -3.2% (inactive).
For `O=C(NCCCn1ccnc1)Nc1ccc(Cl)cc1Cl`, the activation was 0.8% (inactive).
In the case of `COC(=O)c1ccccc1NC(=O)Cc1ccccc1OC`, the activation is reported as -0.7% (inactive).
For `CC(Oc1ccc(-c2ccccc2)c(F)c1)c1ccn(S(=O)(=O)c2cccc3ccccc23)n1` (stereo not given), the activation was -6.9% (inactive).
With `Cc1cc(C)cc(N(CC(=O)N2CC=C(c3ccccc3)CC2)S(=O)(=O)c2c(C)noc2C)c1` the activation was -2.1% (inactive).
With `O=C(NC1CC1)c1ccc2c(c1)NC(=O)c1ccccc1S2` the activation was 3.4% (inactive).
For `COC(=O)/C=C/C(=O)NCc1ccco1`, the activation was -5.4% (inactive).
With `O=C1OC(c2ccc(Cl)cc2)=N/C1=C\c1cccnc1` the activation was 7.7% (inactive).
In the case of `Cc1cc(C)c(S(=O)(=O)N2C=CC(C(F)(F)F)=NCC2)c(C)c1`, the activation is reported as 16.2% (inactive).
`COCc1cc(C)nc2sc3c(=O)n(-c4cccc5ccccc45)nnc3c12` was tested, and the activation was -7.5% (inactive).
In the case of `CC(C)C(=O)Nc1ccc2c(c1)oc1ccccc12`, the activation is reported as -1.6% (inactive).
In the case of `O=C(NC1CCCCC1)c1ccc(CNc2c(N3CCOCC3)c(=O)c2=O)cc1`, the activation is reported as 10.2% (inactive).
In the case of `CCCCN(CC)CCNC(=O)c1[nH]c(C)c(C(C)=O)c1C`, the activation is reported as 1.3% (inactive).
With `CN(C(=O)CC(NC(=O)c1ccccc1)(c1ccccc1)c1ccccc1)c1ccccc1` the activation was -4.3% (inactive).
`CCN(CC)CCn1c2ccc(Cl)cc2c2nc(C)sc21` was tested, and the activation was -0.1% (inactive).
In the case of `COc1cc2c(cc1OC)C(C(C)C)=NC(C)(C)C2`, the activation is reported as 12.3% (inactive).
In the case of `CS(=O)(=O)N(Cc1ccc(Cl)cc1)c1ccc(C(=O)NCCSCc2ccco2)cc1`, the activation is reported as 10.1% (inactive).
In the case of `CCOC(=O)N1CCC(N(CCOC)C(=O)Nc2ccc(C)c(C)c2)CC1`, the activation is reported as -11.9% (inactive).
In the case of `Cc1noc(NS(=O)(=O)c2ccc(N/C=C/C(=O)c3ccccc3)cc2)c1C`, the activation is reported as 1.5% (inactive).
`c1ccc(-c2nc(NCc3ccco3)c3ccccc3n2)cc1` was tested, and the activation was 8% (inactive).
In the case of `COc1ccc(NC(=O)C2C3C=CC(C3)C2C(=O)NCc2ccccn2)c(OC)c1` (stereo not given), the activation is reported as -5% (inactive).
With `COc1cc(/C=C2/C(=O)ON=C2C)ccc1OCc1ccccc1F` the activation was 6.2% (inactive).
With `Cc1nn(Cc2ccc(F)cc2)c(C)c1NC(=O)c1noc2c1CCc1ccccc1-2` the activation was 7.1% (inactive).
`O=C(COc1ccc2c(C(F)(F)F)cc(=O)oc2c1)Nc1ccc2c(c1)OCCO2` was tested, and the activation was -12.8% (inactive).
In the case of `Cc1ccc(C(=O)N/C(=C/C=C/c2ccccc2)C(=O)NCc2ccco2)cc1`, the activation is reported as -2.3% (inactive).
In the case of `CCOc1ccc(-c2nc(C)sc2CC(=O)O)cc1`, the activation is reported as 14.3% (inactive).
In the case of `COC(=O)C1(O)CC(C(C)C)=NN1C(=O)c1ccc(Cl)cc1` (stereo not given), the activation is reported as -5.9% (inactive).
With `c1ccc(-c2nccc(-c3ccc(-n4cnc5ccccc54)cc3)n2)nc1` the activation was -36.4% (inactive).
For `CC1=CC(C)(C)NC(=S)N1c1ccccc1`, the activation was -7.5% (inactive).
`Cc1ccc(S(=O)(=O)NC(=O)COc2ccccc2C)cc1` was tested, and the activation was -2.9% (inactive).
In the case of `CC(C)CC(=O)N1CCC(O)(CS(=O)(=O)Cc2ccccc2)CC1`, the activation is reported as -3.4% (inactive).
`Cc1ccc(-c2nc3ccccc3[nH]2)cc1NC(=O)c1sc2ccccc2c1Cl` was tested, and the activation was -22.6% (inactive).
In the case of `CC(C)C(=O)NC(NC(=S)NC1CCS(=O)(=O)C1)C(Cl)(Cl)Cl` (stereo not given), the activation is reported as -11.6% (inactive).
For `CCOC(=O)c1cnc(SCc2nc(N)nc(Nc3ccc(OC)cc3)n2)nc1N`, the activation was 0.5% (inactive).
With `Cc1ccc(-n2c(=O)c(C#N)cc3c(=O)n4ccccc4nc32)cc1C` the activation was 5.7% (inactive).
For `Cc1onc(-c2ccccc2Cl)c1C(=O)OCC(=O)c1ccccc1`, the activation was 13.5% (inactive).
For `COC(=O)c1cccc(-n2[nH]nnc2=S)c1`, the activation was -1.7% (inactive).
For `CCOC1CS(=O)(=O)CC1OCC` (stereo not given), the activation was 6.4% (inactive).
For `CCSc1ccccc1C(=O)NCc1ccc(OC)cc1`, the activation was -18.7% (inactive).
For `CSCCC(NS(=O)(=O)c1ccc2c(c1)oc(=O)n2C)C(=O)NC1CCCc2ccccc21` (stereo not given), the activation was -8.6% (inactive).
With `O=C(CCCn1c(SCC(=O)c2ccccc2)nc2ccccc2c1=O)NCC1CCCO1` (stereo not given) the activation was -4.2% (inactive).
For `Cc1ccccc1OCc1nnc(SCC(=O)N2c3ccccc3Sc3ccc(Cl)cc32)o1`, the activation was 4.7% (inactive).
In the case of `Cc1cccc(NC(=O)c2ccc(OCC(=O)NCc3ccccc3)cc2)c1C`, the activation is reported as 6% (inactive).
For `Clc1ccc(-n2nnnc2-c2cnc(-c3ccccn3)nc2-c2cccs2)cc1`, the activation was 3.1% (inactive).
`COc1cc(C(=S)N2CCOCC2)cc(OC)c1OC(=O)c1cc([N+](=O)[O-])cc([N+](=O)[O-])c1` was tested, and the activation was -4.3% (inactive).
For `O=C(Nc1cc2ccccc2oc1=O)C1CCCCC1`, the activation was -7.9% (inactive).
For `COc1ccccc1C(=O)N1CC2(C)CC1CC(C)(C)C2` (stereo not given), the activation was -6% (inactive).
In the case of `N#Cc1ccsc1NC(=O)CN1CCCCC1`, the activation is reported as 5.2% (inactive).
For `Cn1c(CO)cnc1SCc1ccccc1`, the activation was 5.8% (inactive).
`FC(F)(F)c1cc(C(F)(F)F)c2ccc(N3CCN(c4ccccc4)CC3)nc2n1` was tested, and the activation was 2.8% (inactive).
In the case of `CCn1c(/C=C/c2ccc([N+](=O)[O-])o2)nc2ccccc2c1=O`, the activation is reported as -10.9% (inactive).
With `COC(=O)[C@@H](NC(=O)Nc1cc(Cl)ccc1C)C(C)C` the activation was 8.5% (inactive).
In the case of `COc1cc(C(=S)N2CCOCC2)cc(OC)c1OC(=O)c1cc([N+](=O)[O-])c(C)c([N+](=O)[O-])c1`, the activation is reported as 7% (inactive).
For `CCn1c(C)nc2c1C(=O)c1ccccc1C2=O`, the activation was -0.9% (inactive).
`Cc1ccc(NS(=O)(=O)c2c(C)[nH]c(=O)[nH]c2=O)cc1C` was tested, and the activation was 0.8% (inactive).
With `CCOC(=O)C1CSC(CC(=O)Nc2ccc(OCC)cc2)C(=O)N1` (stereo not given) the activation was 4.7% (inactive).
With `COc1cccc(CNCCc2c[nH]c3ccccc23)c1OCc1ccccc1F` the activation was 10.4% (inactive).
For `C=CCn1c(Oc2ccc(C(=O)OC)cc2)nc2c1c(=O)n(C)c(=O)n2C`, the activation was -3.9% (inactive).
With `CC1(C)CC(=O)C=C(N2CCCC2)C1` the activation was -1.1% (inactive).
For `O=C(CCN1CCc2ccccc2C(O)(c2ccccc2)C1)c1ccc2c(c1)OCCO2` (stereo not given), the activation was -5.7% (inactive).
In the case of `CC1=NN(/C(=N\c2nnc(C)s2)Nc2ccccc2)[C@H](c2ccc(C)cc2)S1`, the activation is reported as -6.4% (inactive).
`Cc1ccc(C(=O)Nc2ccccc2C(=O)NC2CCCCC2)cc1S(=O)(=O)N1CCOCC1` was tested, and the activation was -0.7% (inactive).
For `Cc1ccccc1NC(=O)c1cc(S(=O)(=O)N2CCOCC2)cs1`, the activation was 38% (active).
`CC(=O)NC1=NN(C(C)=O)C(C)(c2ccc(Cl)s2)S1` (stereo not given) was tested, and the activation was 5.6% (inactive).
With `Cc1cccc(C)c1OC(=O)CSc1nnc(-c2ccccc2)o1` the activation was 1.3% (inactive).
For `COC(=O)C(C)Oc1ccc2c(-c3cccc([N+](=O)[O-])c3)cc(=O)oc2c1` (stereo not given), the activation was 0.1% (inactive).
For `CCCCNC(=O)c1onc(CSc2cccc(OC)c2)c1C(=O)O`, the activation was 4.5% (inactive).
For `Cc1ccc2[nH]c3c(=O)n(Cc4ccccn4)cnc3c2c1`, the activation was -0.9% (inactive).
For `O=C(Nc1ccccc1F)c1cc(S(=O)(=O)N2CCCCC2)cs1`, the activation was -4.2% (inactive).
`O=C(COc1ccc(S(=O)(=O)NCc2ccccc2)cc1)N1CCOCC1` was tested, and the activation was 2.4% (inactive).
`COc1ccccc1CNS(=O)(=O)c1ccc(C)cc1` was tested, and the activation was -13.5% (inactive).
With `CCOc1c(Br)cc(/C=C2\C(=O)N(CCC#N)N=C2C)cc1OC` the activation was -0.1% (inactive).
In the case of `O=C(O)CSCc1ccc(C(=O)O)o1`, the activation is reported as -1.8% (inactive).
